Results on 9 molecules are retold here after PubChem BioAssay (Tox21).

Assay [1] can be described thus: qHTS assay to identify small molecule agonists of the estrogen receptor alpha (ER-alpha) signaling pathway in the presence of an antagonist - cell viability counter screen (AID 1259386).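 Note: series mostly up to about 92 µM; cells exposed to compounds for 22 h at 37 °C before the viability read; nearly all actives have a fitted effect of over 30% in size.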 In outline: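 VM7Luc4E2, stripped-serum pre-culture 5 d; 24hr plating; +ICI-182,780 10.0nM final; cpds 15 conc, 22hr, 37C/5% CO2; CellTiter-Fluor added at 21hr, fluorescence 1hr later.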

The target of assay [2] is Progesterone receptor (Homo sapiens) (UniProt P06401). As to the kind of experiment: qHTS assay to identify small molecule agonists of the progesterone receptor (PR) signaling pathway (AID 1346784; calls by dose curve; note: nearly all actives have a fitted effect of over 30% in size). In outline: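 PR-UAS-bla HEK 293T cells (beta-lactamase reporter under UAS) in 2% charcoal-stripped FBS, dosed with 23 nL compound after 6 hr, incubated 16hr at 37C. LiveBLAzer B/G FRET substrate added, fluorescence read after 2 hours.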

Assay [3] has the same target. As to the kind of experiment: qHTS assay to identify small molecule antagonists of the progesterone receptor (PR) signaling pathway (AID 1346795; active = well fitted inhibition curve with a large enough effect in the signal ratio in the repeat runs, not every such curve was filed as active; the % refers to the signal ratio). The procedure, abridged: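 PR-UAS-bla HEK293T cells with beta-lactamase reporter under UAS control, in 2% charcoal-stripped FBS, treated with compounds plus 1 nM promegestone (R5020, final) for 16 hr at 37C. Read-out: FRET beta-lactamase substrate fluorescence after 2 hr at room temperature.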

The nature of assay [4]: qHTS assay to identify small molecule antagonists of the progesterone receptor (PR) signaling pathway - cell viability counter screen (AID 1346798). Note: series mostly up to about 92 µM; nearly all actives have a fitted effect of over 50% in size. The procedure, abridged:
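PR-UAS-bla HEK293T cells, 3,000/well in 2% charcoal-stripped FBS medium, dosed with compounds plus R5020 agonist and incubated 16 h at 37C. Viability then measured in the same wells by CellTiter-Glo luminescence after 30 min at RT.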

Assay [5] can be described thus: qHTS assay to identify small molecule agonists of the progesterone receptor (PR) signaling pathway - cell viability counter screen (AID 1346799; calls by dose curve; note: nearly all actives have a fitted effect of over 45% in size). The procedure, abridged:
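Counter screen in the PR-UAS-bla HEK293T wells (2% charcoal-stripped FBS, 16 h compound exposure at 37 C) after the bla read. CellTiter-Glo added, 30 min at room temperature, luminescence read as cell viability.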

Assay [6] is described as follows: qHTS assay to identify small molecule agonists of the TGF-beta/Smad signaling pathway - cell viability counter screen (AID 1346829). Note: top concentration of the series differs between compounds; nearly all actives have a fitted effect of over 45% in size. In outline: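 Luminescence from CellTiter-Glo, read after a 30 min room-temperature incubation, gives cell viability of SBE-bla HEK 293T cells treated 5 hr with compounds at 37 C.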
Assay [7] in a line: qHTS assay to identify small molecule agonists of the TGF-beta/Smad signaling pathway (AID 1346859; active = well fitted activation curve with a large enough effect in the signal ratio in the repeat runs, not every such curve was filed as active; the % refers to the signal ratio; note: series mostly up to about 77 µM). The procedure, abridged: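 SBE-bla HEK293T cells plated overnight, then compound exposure for 5 h at 37 C. Beta-lactamase reporter read with LiveBLAzer B/G FRET substrate after 2 h at room temperature, fluorescence at 405 nm excitation, 460/530 nm emission.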
In assay [8] the target is Thyrotropin-releasing hormone receptor (Homo sapiens) (UniProt P34981). As to the kind of experiment: qHTS assay to identify small molecule antagonists of the thyrotropin-releasing hormone receptor (TRHR) signaling pathway (AID 1346877; active = well fitted inhibition curve with a large enough effect in the repeat runs, not every such curve was filed as active; note: series mostly up to about 51 µM). In outline: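 Intracellular calcium fluorescence, read kinetically every second over 3 min, reports TRH-evoked signalling in HEK293 cells carrying TRHR. Test compounds were added 5 min ahead of a 1 nM TRH challenge.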

Assay [9] has the same target. As to the kind of experiment: qHTS assay to identify small molecule agonists of the thyrotropin-releasing hormone receptor (TRHR) signaling pathway (AID 1346891; calls by dose curve; note: series mostly up to about 58 µM). In outline:
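HEK293 cells expressing TRHR plated 18 h at 37 C/5% CO2, calcium dye-loaded 2 h at 37 C, then compound added (agonist mode); kinetic calcium fluorescence read 3 min at 1 s intervals; 15 concentrations in triplicate.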

Assay [10] is described as follows: Human pregnane X receptor (PXR) small molecule agonists, qHTS cell viability counter screen (AID 1346977). Note: nearly all actives have a fitted effect of over 50% in size. In outline: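 PXR-Luc HepG2 cells (2,000/well, 5% charcoal-stripped FBS) preincubated 5 hr, then exposed to compounds 24 hr at 37 C. Viability read in the same wells by CellTiter-Fluor fluorescence, reagent added at 23 hr, 1 hr incubation.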
The nature of assay [11]: Caspase-3/7 induction in HepG2 cells by small molecules, qHTS assay (AID 1346978). Note: nearly all actives have a fitted effect of over 15% in size. The procedure, abridged:
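Wild-type HepG2 cells, 2,000/well, settled 5 hr at 37 C and 5% CO2, then compound-treated for 17 hr; caspase-3/7 activity read by luminescent Caspase-Glo 3/7 after 30 min at room temperature.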

A short description of assay [12]: Caspase-3/7 induction in CHO-K1 cells by small molecules, qHTS cell viability counter screen (AID 1346979). Note: nearly all actives have a fitted effect of over 35% in size. Note: potency is the fitted concentration of half-maximal effect. In outline:
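Wild-type CHO-K1 cells (1,500/well) treated with compound after 5 h plating; after 16 h at 37C, viability read as CellTiter-Fluor fluorescence following 1 h reagent incubation, in the same wells as the caspase read.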

The nature of assay [13]: Caspase-3/7 induction in HepG2 cells by small molecules, qHTS cell viability counter screen (AID 1346981). Note: nearly all actives have a fitted effect of over 30% in size. Note: potency is the fitted concentration of half-maximal effect. In outline:
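HepG2, WT, 2,000 cells/well; 5 hr pre-incubation 37 C/5% CO2; compound pin-transferred from DMSO; 16 hr exposure; CellTiter-Fluor, 1 hr; fluorescence read.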

Assay [14] addresses Nuclear receptor subfamily 1 group I member 2 (Rattus norvegicus) (UniProt Q9R1A7). As to the kind of experiment: Rat pregnane X receptor (rPXR) activation by small molecules, qHTS assay (AID 1346983). Note: nearly all actives have a fitted effect of over 20% in size. The note with it: rPXR luciferase reporter cells, One-Glo luminescence, 24 h; hits give high values. The procedure, abridged:
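Cell-based rPXR activation assay: rPXR cells, 2,000 per well, rested 5hr at 37 C, then exposed to compounds in DMSO for 24 hr at 37 C. Luciferase activity read by One-Glo luminescence after 30 min at room temperature.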

Assay [15] has as its target Nuclear receptor subfamily 1 group I member 2 (Homo sapiens) (UniProt O75469). As to the kind of experiment: CYP3A4 induction through human pregnane X receptor (PXR) by small molecules, qHTS assay (AID 1346984). Note: nearly all actives have a fitted effect of over 40% in size. The procedure, abridged: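 Luminescence readout: luciferase signal after One-Glo (30 min, room temperature), following 3 h at 37C with 3uM final Luciferin-IPA P450 substrate. Cells were DPX-2 (HepG2, PXR/CYP3A4-luc co-transfected) dosed for 24 h.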

Assay [16] has the same target. As to the kind of experiment: Human pregnane X receptor (PXR) activation by small molecules, qHTS assay (AID 1346985). Note: nearly all actives have a fitted effect of over 40% in size. The procedure, abridged:
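DPX-2 cells (HepG2 co-transfected with a PXR response element and a CYP3A4-promoter luciferase construct) were seeded at 2,000 per well, rested 5 hr at 37C, then exposed to DMSO-dissolved compounds for 24 hr. Activation was read as luciferase luminescence.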

Assay [17] in a line: Caspase-3/7 induction in CHO-K1 cells by small molecules, qHTS assay (AID 1346980). Note: nearly all actives have a fitted effect of over 15% in size. The procedure, abridged:
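Wild-type CHO-K1 cells exposed to compounds for 17hr at 37 C, 5% CO2. Caspase-3/7 activity then measured by Caspase-Glo 3/7 luminescence after 30min at room temperature.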

The target in assay [18] is Nuclear receptor subfamily 1 group I member 2 (Homo sapiens) (UniProt O75469). As to the kind of experiment: Human pregnane X receptor (PXR) small molecule agonists, qHTS assay (AID 1346982). Note: nearly all actives have a fitted effect of over 35% in size. Note: potency is the fitted concentration of half-maximal effect. In outline: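 Luciferase signal from ONE-Glo (30 min, room temperature) measured activation of hPXR-driven CYP3A4 reporter expression in PXR-Luc HepG2 cells treated with compounds for 24 hr at 37 C.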

Assay [19] is described as follows: qHTS assay to identify small molecule antagonists of the TGF-beta/Smad signaling pathway - cell viability counter screen (AID 1346824). Note: nearly all actives have a fitted effect of over 50% in size. The procedure, abridged: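 SBE-bla HEK 293T cells, incubated overnight, then compound plus 0.25 ng/mL TGF-beta1 (stock added) for 5 hr at 37 C. Viability was read in the same wells by CellTiter-Glo luminescence after 30 min at room temperature.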

Structures are written as SMILES. Unmarked numbers belong to inactive results. Inconclusive results are not listed. Active and inactive are the calls of the source. Unless noted, calls come from the whole dose curve; as a rule, active = well fitted curve in the direction sought with a large enough effect in the repeat runs; inconclusive = weak or mixed curves; inactive = no such curve, though single readings can be large; an effect the other way counts as inactive or inconclusive.
% is set by controls: 0 for no effect and ±100 for the full control effect.

Chain of Thyrotropin-releasing hormone receptor (Homo sapiens) (P34981 whole entry, looked up): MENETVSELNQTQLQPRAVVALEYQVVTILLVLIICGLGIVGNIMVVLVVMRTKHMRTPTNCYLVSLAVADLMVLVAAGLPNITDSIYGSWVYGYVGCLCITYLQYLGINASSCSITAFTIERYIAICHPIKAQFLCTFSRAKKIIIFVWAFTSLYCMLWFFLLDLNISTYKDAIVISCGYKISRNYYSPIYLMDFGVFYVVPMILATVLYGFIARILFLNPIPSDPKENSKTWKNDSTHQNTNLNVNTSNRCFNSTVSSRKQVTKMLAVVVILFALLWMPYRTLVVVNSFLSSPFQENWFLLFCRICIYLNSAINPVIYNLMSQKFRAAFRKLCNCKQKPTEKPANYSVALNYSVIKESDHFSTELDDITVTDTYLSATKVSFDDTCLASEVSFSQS
Chain of Nuclear receptor subfamily 1 group I member 2 (Homo sapiens) (O75469 whole entry, looked up): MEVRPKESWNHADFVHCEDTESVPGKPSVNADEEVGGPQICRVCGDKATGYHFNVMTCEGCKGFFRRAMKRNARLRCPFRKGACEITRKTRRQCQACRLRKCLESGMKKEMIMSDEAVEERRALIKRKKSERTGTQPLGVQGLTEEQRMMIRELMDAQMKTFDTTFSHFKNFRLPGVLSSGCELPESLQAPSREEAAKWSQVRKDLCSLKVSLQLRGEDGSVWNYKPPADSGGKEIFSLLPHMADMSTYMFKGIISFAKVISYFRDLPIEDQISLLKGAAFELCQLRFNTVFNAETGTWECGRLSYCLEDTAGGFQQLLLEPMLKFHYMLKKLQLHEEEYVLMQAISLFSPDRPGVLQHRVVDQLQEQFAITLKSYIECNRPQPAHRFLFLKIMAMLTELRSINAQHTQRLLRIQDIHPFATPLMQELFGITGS
Chain of Progesterone receptor (Homo sapiens) (P06401 whole entry, looked up): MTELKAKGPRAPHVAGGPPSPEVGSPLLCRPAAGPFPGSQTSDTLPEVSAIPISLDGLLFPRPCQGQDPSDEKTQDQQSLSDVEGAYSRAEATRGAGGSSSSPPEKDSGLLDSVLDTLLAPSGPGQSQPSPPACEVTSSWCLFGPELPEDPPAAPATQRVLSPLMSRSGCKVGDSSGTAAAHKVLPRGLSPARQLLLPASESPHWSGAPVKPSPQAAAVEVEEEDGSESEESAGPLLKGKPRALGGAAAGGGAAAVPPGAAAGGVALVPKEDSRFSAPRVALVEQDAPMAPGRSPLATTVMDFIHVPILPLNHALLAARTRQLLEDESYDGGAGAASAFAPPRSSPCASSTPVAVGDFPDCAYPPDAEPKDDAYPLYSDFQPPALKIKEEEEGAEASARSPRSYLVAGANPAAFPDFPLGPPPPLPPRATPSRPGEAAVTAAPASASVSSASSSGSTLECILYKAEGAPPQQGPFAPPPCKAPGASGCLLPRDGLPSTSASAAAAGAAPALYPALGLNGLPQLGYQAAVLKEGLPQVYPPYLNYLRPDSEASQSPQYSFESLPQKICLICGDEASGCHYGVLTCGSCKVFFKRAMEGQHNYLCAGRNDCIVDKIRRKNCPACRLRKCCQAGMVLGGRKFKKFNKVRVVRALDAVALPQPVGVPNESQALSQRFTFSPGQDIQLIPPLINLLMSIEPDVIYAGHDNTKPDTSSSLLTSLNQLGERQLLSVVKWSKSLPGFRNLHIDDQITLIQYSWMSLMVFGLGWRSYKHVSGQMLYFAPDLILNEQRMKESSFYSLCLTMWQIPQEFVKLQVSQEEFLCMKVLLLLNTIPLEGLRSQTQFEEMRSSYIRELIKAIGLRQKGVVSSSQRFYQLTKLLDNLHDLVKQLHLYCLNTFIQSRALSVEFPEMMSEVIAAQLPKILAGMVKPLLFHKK
Chain of Nuclear receptor subfamily 1 group I member 2 (Rattus norvegicus) (Q9R1A7 whole entry, looked up): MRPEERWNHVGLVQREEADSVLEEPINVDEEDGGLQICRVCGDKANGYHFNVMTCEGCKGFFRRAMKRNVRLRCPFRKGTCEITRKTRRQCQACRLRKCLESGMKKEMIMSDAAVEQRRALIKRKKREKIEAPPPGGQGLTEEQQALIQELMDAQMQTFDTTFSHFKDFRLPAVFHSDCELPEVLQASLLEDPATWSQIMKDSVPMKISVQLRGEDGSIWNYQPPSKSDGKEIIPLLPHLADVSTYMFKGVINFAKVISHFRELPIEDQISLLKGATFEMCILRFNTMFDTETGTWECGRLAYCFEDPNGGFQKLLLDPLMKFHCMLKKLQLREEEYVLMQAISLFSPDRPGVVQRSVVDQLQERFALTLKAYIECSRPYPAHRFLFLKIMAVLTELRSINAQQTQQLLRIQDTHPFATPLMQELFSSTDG

For `Nc1ccc(S(=O)(=O)Nc2ccc(Cl)nn2)cc1`, the Potency result in assay [1], in [2], in assay [3], in assay [4], in assay [5] and in assay [10] was “inactive” throughout. Besides, the Potency result in assay [11], in [12], in assay [13], in assay [15] and in assay [16] was “inactive” in each case. Further, the molecule was called inactive in assay [6], in assay [7], in assay [8] and in assay [9]. In assay [14], the max activation was -0.0524%.
Turning to `CCCCCCOC(=O)CC`, the Potency entry in assay [1], in assay [2], in assay [3], in assay [4], in assay [10] and in assay [11] was “inactive” each time. Moreover, the Potency entry in assay [12] and in [13] was “inactive” throughout. Moreover, the call in [6], in assay [7], in assay [8], in [9] and in [17] was inactive.
On to `CCC(C)(CCC(C)C)C(=O)O` (stereo not drawn), for which the Potency result in assay [1], in assay [2], in assay [3], in assay [4], in assay [10] and in assay [11] was “inactive” each time. For the same molecule, the Potency result in [12], in assay [13] and in assay [18] was “inactive” in each case. Moreover, the molecule was called inactive in [6], in assay [7] and in assay [17].
Consider `OCCN(CCO)c1cccc(Cl)c1`, for which the Potency entry in [1], in assay [3], in assay [4], in [5], in assay [10] and in assay [11] was “inactive” each time. Moreover, the Potency result in [12] and in assay [18] was “inactive” each time. Also, the outcome in assay [19], in assay [6], in assay [7], in [8], in [9] and in [17] was inactive.
`OCCC(F)(F)C(F)(F)C(F)(F)C(F)(F)C(F)(F)C(F)(F)C(F)(F)C(F)(F)F`: the Potency entry in assay [2], in assay [3], in assay [4], in [5], in assay [10] and in assay [11] was “inactive” each time. The Potency result in [12] and in [18] was “inactive” each time. Further, the outcome in assay [19], in [6], in assay [7], in assay [8], in [9] and in assay [17] was inactive.
Take `NC(CO)C(=O)NNCc1ccc(O)c(O)c1O` (stereo not drawn): the Potency result in assay [3], in assay [4], in assay [5], in assay [10], in [11] and in assay [12] was “inactive” in each case. The Potency result in assay [13] and in assay [16] was “inactive” in each case. The molecule was called inactive in assay [19], in [6], in assay [7] and in assay [17]. Besides, in [14], the max activation is -1.3%.
For `CC(C(=O)O)c1ccc2c(c1)CC(=O)c1ccccc1S2` (stereo not drawn), the Potency entry in [1], in assay [2], in assay [3], in assay [4], in [5] and in [10] was “inactive” throughout. Moreover, the Potency entry in assay [11], in assay [12], in [13] and in assay [18] was “inactive” each time. In addition, the outcome in assay [19], in assay [6], in [7] and in assay [17] was inactive.
Turning to `CCOCCOC(=O)/C=C/c1ccc(OC)cc1`, the Potency result in assay [3], in [4], in assay [10], in assay [11], in [12] and in assay [13] was “inactive” in each case. Besides, in [18], the Potency result is “inactive”. In addition, the molecule was classed as inactive in [6], in assay [7] and in [17].
On to `O=C(c1ccc(O)cc1)c1ccc(O)c(O)c1O`, for which the Potency entry in assay [2], in assay [4] and in assay [11] was “inactive” in each case. The molecule was classed as inactive in assay [19], in [6], in [7], in assay [8], in assay [9] and in assay [17]. Also, the results for the Potency in [12], in [13] and in assay [18] were 61.4 µM (active), 54.7 µM (active) and 13.7 µM (active), respectively.
